Rows were chosen to be rich in hits. Some 8% of all compounds tested hit in one or more screens of this group.
KB-V1 cytotox: KB-V1 MDR subline cytotoxicity; KB-V1 MDR cells viability, CellTiter-Glo, 72 h; 400,000 tested, 3.4% active; Potency, µM (top dose mostly 46.1 µM), usual class: cytotoxic; note: % is set by controls: 0 for no effect and ±100 for the full control effect; nearly all actives have a fitted effect of over 60% in size
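Cells of the MDR subline KB-V1 are plated, dosed with compound at multiple concentrations, and incubated 72 h at 37 degrees C; CellTiter-Glo is then added and luminescence read after 10 min.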
KB-3-1 tox: KB-3-1 parental cell cytotoxicity. Potency, µM (titrated, usually from 46.1 µM), usual class: cytotoxic. 400,000 tested, 1.4% active. AID 1347075. KB-3-1 viability, CellTiter-Glo ATP luminescence, 72 h; note: % is set by controls: 0 for no effect and ±100 for the full control effect; nearly all actives have a fitted effect of over 60% in size
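Using CellTiter-Glo luminescence, growth of non-resistant KB-3-1 adenocarcinoma cells is assessed 72 h after pin-tool compound addition at 37 °C. Normalized responses across the concentration series yield fitted curves.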
HT1080 IDH1KD tx: HT-1080 IDH1 knockdown cell toxicity (counter line). Potency, µM (doses to about 46.1 µM), for the others: at the top dose activity, negative = toxicity, most hits filed as cytotoxic. AID 686971. HT-1080 IDH1 knockdown viability, ATP luminescence, 48 h. 360,000 tested, 2% active;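 note: 0% = DMSO wells and -100% = cell-free medium wells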
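After a 2 h attachment period, IDH1KD HT-1080 cells took pin-transferred compound for 48 h at 37 °C; ATP-based luminescence after 10 min room-temperature reagent incubation reported viability.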
SW480 rerep: inducers of DNA re-replication in SW480 colon cancer cells; Potency, µM (titrated, usually from 46.1 µM), without a hit: at the highest dose re-replication activation, most hits filed as activators; SW480 DNA re-replication, Hoechst DNA content imaging, 48 h; 340,000 tested, 1.8% active; note: % of control where 0% means no effect; nearly all actives have a fitted effect of over 55% in size
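Readout is total intensity of Hoechst-stained nuclei, excited at 405 nm and collected at 500-530 nm. Compound treatment lasted 48 hr at 37 C in 5% CO2 before staining.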
HT1080NT lethal: kills 2HG-producing HT-1080-NT fibrosarcoma cells; 360,000 tested, 1.6% active; Potency, µM (titrated, usually from 46.1 µM), without a hit: at the top dose activity, negative = less viability, most hits filed as cytotoxic; HT-1080-NT fibrosarcoma viability, CellTiter-Glo ATP luminescence, 48 h;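 note: NT is the 2HG producing partner of a matched IDH1 knockdown line; 0% = DMSO-treated cells and -100% = media-only wells without cells; nearly all actives have a fitted effect of over 55% in size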
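Viability by CellTiter-Glo luminescence after 48 h compound exposure at 37C of HT-1080-NT cells (750/well, RPMI, 5% FBS). % activity scaled between DMSO wells and medium-only wells, then curve-fitted and categorized by curve class.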
MCF10A rereplic: inducers of DNA re-replication in MCF 10A breast cells; MCF 10A DNA re-replication, Hoechst nuclear intensity, 48 h; Potency, µM (series often up to 46.1 µM), for the others: at the top dose activity, positive = re-replication, usual class: activators; 350,000 tested, 2.9% active; AID 624296; note: % of control where 0% means no effect; nearly all actives have a fitted effect of over 50% in size
The depositor's hits bear a star; i = inactive; ? = inconclusive; . = no result given; ! = not active in a repeat; [ ] = remark or other dose. Calls come from the whole dose curve; as a rule, active = well fitted curve in the direction sought with a large enough effect; inconclusive = small, poorly fitted or top-dose-only effect, or another doubt; inactive = no such curve, though single readings can be large; an effect the other way counts as inactive or inconclusive. Potency is the fitted concentration of half-maximal effect.

SMILES	KB-V1 cytotox	KB-3-1 tox	HT1080 IDH1KD tx	SW480 rerep	HT1080NT lethal	MCF10A rereplic
CCOc1ccc(C2CC(c3c(O)n(C4CCCCC4)c(=O)[nH]c3=O)=Nc3ccccc3S2)cc1 (configuration not stated)	i	i	.	.	.	.
COc1ccc(-c2noc(CN(C(=O)c3ccc(C)cc3C)C(C)C)n2)cc1	i	?	.	.	.	.
COc1ccc(CCNc2nnc(Sc3nnnn3-c3ccccc3)s2)cc1OC	15µM*	4.1µM*	2µM*	2.9µM*	3.5µM*	4.6µM*
COc1ccc(-c2c[n+]3c(n2-c2ccccc2)SCC3)cc1OC	i	i	8%	-5%	7%	0%
Cc1cc2c(cc1C)N[C@]1(C[C@H]3CCCC(=O)N4CC[C@@H](C1)[C@@H]34)C(=NCc1ccccc1)N2	i	i	.	.	.	.
C#CCn1c(=NC(=O)c2ccc(S(=O)(=O)N3CCCc4ccccc43)cc2)sc2cc(S(N)(=O)=O)ccc21	i	?	-15%	1%	-9%	1%
O=C(N/N=C/c1ccccn1)c1cc(Br)ccc1O	i	i	?	4.1µM*	-20%	?
Cc1ccc(-n2cc(CNCCc3ncc(C)[nH]3)c(-c3ccc(F)cc3)n2)cc1	?	?	21µM*	?	16µM*	?
Cc1ccc2cccc(NC(=S)NC(=O)c3ccccc3)c2n1	?	i	-4%	16µM*	-18%	?
COc1ccc(CCNCc2ccc(-c3ccccc3)cc2)cc1OC	?	i	23µM*	?	23µM*	23µM*
c1ccc(COc2cccc(-c3cc4nc(NCc5cccs5)ccn4n3)c2)cc1	?	?	7.3µM*	.	?	.
CN1CCN(c2ccc(NC(=O)c3ccc([N+](=O)[O-])o3)cc2Cl)CC1	?	?	12µM*	1.5µM*	5.8µM*	1.5µM*
COc1ccc(Cl)cc1NC(=O)Cn1c(=O)n(Cc2nc(C)no2)c(=O)c2ccccc21	i	i	.	.	.	.
COc1ccc(OC)c(NC(=O)C(C)n2c(=O)cc(C)c3c(C)nn(-c4ccccc4)c32)c1 (configuration not stated)	i	i	.	.	.	.
CN(C)CCCN(C(=O)CCc1ccccc1)c1nc2ccc(Cl)cc2s1	23µM*	?	16µM*	8%	23µM*	?
O=C(CSc1ccccc1)NCc1ccc2c(c1)CCN2C(=O)c1ccc(Cl)cc1	i	i	.	.	.	.
O=C(CSc1c2c(nc3ccc(Cl)cc13)CCCC2)NCCCN1CCOCC1	i	i	-28%	?	?	?
CCc1cccc(CC)c1NC(=O)C1CN(S(=O)(=O)c2ccccc2)CCN1S(=O)(=O)c1ccccc1 (configuration not stated)	i	i	17%	3%	6%	5%
COc1ccc(NC(=O)C2(C)Cc3c(-c4cccc(C(F)(F)F)c4)ccnc3O2)cc1OC (configuration not stated)	i	?	15µM*	.	21µM*	.
CCOC(=O)c1cc(NC(=O)C2C3C=CC(O3)C2C(=O)O)cc(C(=O)OCC)c1 (configuration not stated)	i	i	13%	-7%	14%	8%
Cc1ccc(OCCC(=O)OCC(=O)N2CCN(S(=O)(=O)c3ccc(Cl)cc3)CC2)cc1	i	i	-2%	18µM*	5%	4%
COc1cccc(-c2sc3cc(OC)c(OC)cc3c2-c2ccc(OCCN3CCCCC3)cc2)c1	i	i	16µM*	6%	?	?
CC1=C(C(=O)OC2CCCC2)C(c2ccccc2C(F)(F)F)CC(=O)N1 (configuration not stated)	i	i	.	.	.	.
COc1cccc(CNC(=O)NCc2noc3ccc(C)cc23)c1	i	i	.	.	.	.
O=C(Nc1ccc(S(=O)(=O)N2CCCCCC2)cc1)c1cc(=O)c2ccccc2o1	i	i	.	.	.	.
SMILES	KB-V1 cytotox	KB-3-1 tox	HT1080 IDH1KD tx	SW480 rerep	HT1080NT lethal	MCF10A rereplic
COc1cccc(-c2nc(C(=O)NCCCN3CCOCC3)cc3c2[nH]c2ccccc23)c1	18µM*	i	-14%	?	-18%	?
CCCc1cc(=O)oc2cc(C)cc(O)c12	13µM*	15µM*	1%	-5%	-3%	?
Cn1cccc1/C=C1\CC(C(C)(C)C)C/C(=C\c2cccn2C)C1=O (configuration not stated)	4.1µM*	?	-3%	?	5%	3.7µM*
COc1cccc(Nc2nc(C(N)Cc3ccc(Cl)cc3)cs2)n1 (configuration not stated)	i	i	16µM*	.	23µM*	.
O=C(O)c1ccc(-c2ccc(/C=C3\NC(=O)N(Cc4ccc(Cl)cc4)C3=O)o2)cc1Cl	i	?	?	7.3µM*	-13%	11µM*
C[C@](N)(Cc1ccc(O)c(O)c1)C(=O)O	i	i	-1%	2.8µM*!	-28%	-54%
CCCc1cc(C(=O)N2CCN(S(=O)(=O)c3ccc(OC)c(OC)c3)CC2)cs1	5.2µM*	i	-28%	2%	-16%	?
CCn1c(=O)c(C(=O)NNC(=O)c2cccc(Cl)c2)c(O)c2ccccc21	?	i	?	?	13µM*	23µM*
COc1cccc(/C=C/c2ccnc3ccccc23)c1OC	i	i	.	.	.	.
CCOc1cccc(CNC(=O)c2ccc(N3CCCC3)c(NC(=O)NCc3ccc(F)cc3)c2)c1	i	i	.	.	.	.
O=C(NCc1ccccc1Cl)c1ccc(-n2cnc3cccnc32)cc1	?	i	.	.	.	.
COc1cc(C(=O)Nc2cc(C(F)(F)F)ccc2Cl)cc(OC)c1OC	21µM*	i	-8%	-6%	-2%	4%
COc1ccc(-c2n[nH]c(=S)n2/N=C/C=C/c2ccccc2OC)cc1	18µM*	10µM*	-4%	?	-9%	4.6µM*
C=CCN(c1ccccc1)S(=O)(=O)c1cccc(C(=O)NCC(c2ccccc2OC)N2CCCC2)c1 (configuration not stated)	i	i	?	?	23µM*	85%
CCCCc1nnc(NC(=O)Cc2ccc(S(=O)(=O)N3CCOCC3)s2)s1	i	i	1%	-2%	0%	1%
Cc1cc(NC(=O)CSc2nc(C3CCCCC3)nc3ccccc23)no1	i	?	5%[9.24 µM]	13%	-1%	6%
CCCOc1c(Br)cc(C2C3=C(CCCC3=O)N(CC)C3=C2C(=O)CCC3)cc1OC	i	i	?	16µM*	-21%	?
COc1ccc(NC(=O)COc2cccc3c2CCN(Cc2cccnc2)C3=O)c(OC)c1	5.2µM*	i	-16%	?	-6%	-4%
